Data from PubChem BioAssay (EPA / NIEHS).
The source holds several records for some structures; these can differ, active in one and inactive in another. The source made the active and inactive calls. Rule for the calls: active = hit-call score of the fitted dose curve at least 0.9, where 1 is the maximum; inactive = score below 0.9.

What was measured:
[1] = target: CCAAT/enhancer-binding protein beta (Homo sapiens) (UniProt P17676); assay: ATG_C_EBP_CIS: Attagene CIS-FACTORIAL HepG2 Assay for human CCAAT/Enhancer Binding Protein (C/EBP) beta (AID 2282927); conditions: HepG2 Attagene cis-factorial transcription factor reporter; actives raise or lower the signal
Method in brief: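 HepG2, transient MRTU transfection, 24 h treatment. RT-PCR plus CE fluorescence; DMSO negative control, bidirectional fit.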

[2] = ATG_CMV_CIS: Attagene CIS-FACTORIAL HepG2 Assay for human CMV (Internal Marker) (AID 2282928); conditions: HepG2 CMV promoter reporter, transcription factor profiling; actives raise or lower the signal;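 note: endpoint acts as a background internal control marker rather than a target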
Method in brief: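 Cell system: HepG2, transiently transfected multiple reporter units under cis promoters. Exposure: 24 h. Detection: RT-PCR, FAM labeling, HpaI digestion, capillary electrophoresis. Analysis: bidirectional, DMSO baseline.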

[3] = ATG_DR4_LXR_CIS: Attagene CIS-FACTORIAL HepG2 Assay for human Liver X Receptor (LXR), DR4 submotif (AID 2282929); conditions: HepG2 Attagene DR4 cis-reporter, mRNA transcription; actives raise or lower the signal
Method in brief: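 Endogenous factor activity at a DR4 cis-element is read as reporter mRNA in transiently transfected HepG2 cells. Exposure lasts 24 h; transcripts are amplified, fluorescently labelled and sized by capillary electrophoresis, with DMSO as baseline.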

[4] = target: Aryl hydrocarbon receptor (Homo sapiens) (UniProt P35869); assay: ATG_Ahr_CIS: Attagene CIS-FACTORIAL HepG2 Assay for human Aryl Hydrocarbon Receptor (Ahr) (AID 2282930); conditions: HepG2 AhR cis-factorial reporter transcription; actives raise or lower the signal
Method in brief: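 Endogenous factor activity is tracked through cis-promoter reporter units transfected into HepG2 cells. Transcript levels at 24 h are read by fluorescent RT-PCR and capillary electrophoresis, with activity in either direction scored relative to DMSO.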

[5] = ATG_AP_1_CIS: Attagene CIS-FACTORIAL HepG2 Assay for human Activator Protein 1 (AP-1) (AID 2282931); conditions: HepG2 Attagene cis-factorial AP-1 reporter mRNA; actives raise or lower the signal
Method in brief: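 Fluorescence of labelled PCR fragments separated by capillary electrophoresis gives reporter mRNA levels. HepG2 with transfected cis-regulated reporter units, 24 h exposure; DMSO serves as baseline for bidirectional curve fits.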

[6] = ATG_AP_2_CIS: Attagene CIS-FACTORIAL HepG2 Assay for human Activator Protein 2 (AP-2) (AID 2282932); conditions: HepG2 AP-2 cis-reporter, Attagene transcription factor profiling; actives raise or lower the signal
Method in brief: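 HepG2 cells transiently transfected with cis-element reporter units and exposed for 24 h. Reporter mRNA measured by RT-PCR, FAM labelling, HpaI digestion and capillary electrophoresis. Changes in either direction fitted relative to DMSO.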

[7] = ATG_BRE_CIS: Attagene CIS-FACTORIAL HepG2 Assay for human Bone Morphogenetic Protein (BMP) Response Element (BRE) (AID 2282933); conditions: HepG2 BMP response element reporter, Attagene transcription factor profiling; actives raise or lower the signal
Method in brief: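 Transient MRTU transfection of human HepG2 liver cells; 24 h compound treatment; total RNA isolated, reverse-transcribed, PCR-amplified, 6-FAM labelled, HpaI-cut, capillary electrophoresis. DMSO = negative control/baseline, bidirectional fit.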

[8] = target: Retinoic acid receptor alpha (Homo sapiens) (UniProt P10276); assay: ATG_DR5_RAR_CIS: Attagene CIS-FACTORIAL HepG2 Assay for human Retinoic Acid Receptor Alpha (RARE), DR5 submotif (AID 2282934); conditions: HepG2 Attagene cis-factorial RARE DR5 reporter, mRNA; actives raise or lower the signal;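 for AC50: reporter responds to endogenous RAR alpha beta and gamma in HepG2 not RARA alone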
Method in brief: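 After 24 h of chemical exposure, transiently transfected HepG2 cells were lysed for total RNA; the DR5-regulated reporter transcript was quantified via RT-PCR and capillary electrophoresis, with activity fitted bidirectionally against DMSO.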

[9] = target: Transcription factor E2F1 (Homo sapiens) (UniProt Q01094); assay: ATG_E2F_CIS: Attagene CIS-FACTORIAL HepG2 Assay for human E2F Transcription Factor 1 (AID 2282935); conditions: HepG2 Attagene cis-reporter, E2F reporter RNA transcripts; actives raise or lower the signal
Method in brief: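 Endogenous E2F1 activity read through cis-promoter reporter units transfected into HepG2. After 24 h compound treatment, reporter mRNA measured by RT-PCR, HpaI digestion and capillary electrophoresis. Bidirectional fit versus DMSO.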

[10] = ATG_E_Box_CIS: Attagene CIS-FACTORIAL HepG2 Assay for human Enhancer Box (E-box) (AID 2282936); conditions: HepG2 E-box cis-reporter transcription, actives raise or lower the signal
Method in brief: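 HepG2 cells transiently transfected with multiplexed cis-element reporter units, dosed 24 h; reporter mRNA quantified by RT-PCR, 6-FAM labelling, HpaI digestion and capillary electrophoresis. E-box (USF1) signal fitted bidirectionally vs DMSO.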

[11] = ATG_M_61_CIS: Attagene CIS-FACTORIAL HepG2 Assay for M61 Transcription Factor (Internal Marker) (AID 2282937); conditions: HepG2 Attagene CIS-FACTORIAL M61 internal marker reporter; actives raise or lower the signal
Method in brief: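 This endpoint serves as an internal background control within a multiplexed HepG2 cis-reporter panel. Cells are exposed for 24 h; reporter mRNA is amplified, fluorescently labelled and sized by capillary electrophoresis, with DMSO as negative control.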

[12] = ATG_M_19_CIS: Attagene CIS-FACTORIAL HepG2 Assay for M19 Transcription Factor (Internal Marker) (AID 2282939); conditions: HepG2 Attagene CIS-FACTORIAL M19 internal marker reporter; actives raise or lower the signal
Method in brief: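 Transfect HepG2 with MRTU reporter library → dose chemical, 24 h → isolate total RNA, reverse-transcribe with oligo(dT) → PCR, 6-FAM label, HpaI cut (2 h, 37 C) → capillary electrophoresis. Bidirectional fit vs DMSO.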

[13] = ATG_ERE_CIS: Attagene CIS-FACTORIAL HepG2 Assay for Estrogen Response Element (ERE) (AID 2282940); conditions: HepG2 ERE cis-reporter, Attagene RNA transcript; actives raise or lower the signal
Method in brief: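 Transient MRTU transfection of human HepG2; cis-element promoters; 24 h dosing; total RNA → RT (oligo dT) → PCR → 6-FAM primer extension → HpaI digest → CE fluorescence. Bidirectional fit, DMSO baseline.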

[14] = ATG_Ets_CIS: Attagene CIS-FACTORIAL HepG2 Assay for human Erythroblast Transformation Specific (ETS) (AID 2282941); conditions: HepG2 ETS cis-reporter transcription, actives raise or lower the signal
Method in brief: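 After transient cis-reporter transfection, HepG2 cells receive test chemical for 24 h. Reporter mRNA levels, measured by RT-PCR and capillary electrophoresis fluorescence, are analysed bidirectionally relative to the DMSO baseline.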

[15] = ATG_FoxO_CIS: Attagene CIS-FACTORIAL HepG2 Assay for human Forkhead box O (FoxO) (AID 2282943); conditions: HepG2 Attagene cis-reporter, FoxO element, mRNA; actives raise or lower the signal
Method in brief: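 Transfected HepG2 reporter cells exposed to test chemical for 24 h; reporter RNA measured by reverse transcription, PCR and fluorescent capillary electrophoresis; curves fitted for increases and decreases against DMSO.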

[16] = ATG_GATA_CIS: Attagene CIS-FACTORIAL HepG2 Assay for human GATA Binding Protein (AID 2282944); conditions: HepG2 GATA cis-element reporter, Attagene multiplex mRNA; actives raise or lower the signal
Method in brief: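 Transient MRTU transfection, HepG2, 24 h compound exposure. Total RNA → oligo(dT) RT → PCR → 6-FAM primer extension → HpaI cut → CE. Bidirectional fit vs DMSO.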

[17] = ATG_GLI_CIS: Attagene CIS-FACTORIAL HepG2 Assay for human Zinc Finger Protein GLI1 (AID 2282945); conditions: HepG2, Attagene cis-factorial reporter mRNA, GLI element; actives raise or lower the signal
Method in brief: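 Transiently transfected HepG2 cells report endogenous transcription factor activity via cis-element-driven reporter units. After 24 h compound exposure, reporter mRNA was measured by RT-PCR with capillary electrophoresis; bidirectional fitting against DMSO baseline.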

[18] = ATG_EGR_CIS: Attagene CIS-FACTORIAL HepG2 Assay for human Early Growth Response 1 (EGR1) (AID 2282938); conditions: HepG2 Attagene CIS-FACTORIAL EGR reporter mRNA; actives raise or lower the signal
Method in brief: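 HepG2, transient MRTU transfection (cis promoters), 24 h compound. RNA → RT (oligo-dT) → PCR → 6-FAM labelling → HpaI cut → CE fluorescence. Bidirectional fit, DMSO baseline.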

[19] = target: Hepatocyte nuclear factor 3-beta (Homo sapiens) (UniProt Q9Y261); assay: ATG_FoxA2_CIS: Attagene CIS-FACTORIAL HepG2 Assay for human Forkhead box A2 (FOXA2) (AID 2282942); conditions: HepG2 cis-reporter transcription factor activity, 24 h; actives raise or lower the signal
Method in brief: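 Cells: HepG2, transient multiplex reporter transfection. Exposure 24 h. Detection: reporter-specific RT-PCR, fluorescent labelling, restriction digest, capillary electrophoresis. Analysis: bidirectional curve fit, DMSO as negative control.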

Measured: AC50

Retinoic acid receptor alpha (Homo sapiens), sequence (P10276 whole entry, looked up): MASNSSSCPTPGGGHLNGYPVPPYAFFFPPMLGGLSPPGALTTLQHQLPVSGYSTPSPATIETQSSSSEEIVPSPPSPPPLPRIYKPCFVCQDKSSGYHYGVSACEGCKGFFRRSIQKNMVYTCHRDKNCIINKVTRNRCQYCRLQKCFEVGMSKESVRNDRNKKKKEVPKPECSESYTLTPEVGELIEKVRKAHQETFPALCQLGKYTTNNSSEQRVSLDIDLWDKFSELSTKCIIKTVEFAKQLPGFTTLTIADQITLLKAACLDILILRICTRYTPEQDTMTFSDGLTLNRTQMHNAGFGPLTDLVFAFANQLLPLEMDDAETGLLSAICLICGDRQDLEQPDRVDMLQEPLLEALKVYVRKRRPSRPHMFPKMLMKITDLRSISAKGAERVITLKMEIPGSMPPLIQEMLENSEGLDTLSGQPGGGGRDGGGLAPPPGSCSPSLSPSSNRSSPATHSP
Hepatocyte nuclear factor 3-beta (Homo sapiens), sequence (Q9Y261 whole entry, looked up): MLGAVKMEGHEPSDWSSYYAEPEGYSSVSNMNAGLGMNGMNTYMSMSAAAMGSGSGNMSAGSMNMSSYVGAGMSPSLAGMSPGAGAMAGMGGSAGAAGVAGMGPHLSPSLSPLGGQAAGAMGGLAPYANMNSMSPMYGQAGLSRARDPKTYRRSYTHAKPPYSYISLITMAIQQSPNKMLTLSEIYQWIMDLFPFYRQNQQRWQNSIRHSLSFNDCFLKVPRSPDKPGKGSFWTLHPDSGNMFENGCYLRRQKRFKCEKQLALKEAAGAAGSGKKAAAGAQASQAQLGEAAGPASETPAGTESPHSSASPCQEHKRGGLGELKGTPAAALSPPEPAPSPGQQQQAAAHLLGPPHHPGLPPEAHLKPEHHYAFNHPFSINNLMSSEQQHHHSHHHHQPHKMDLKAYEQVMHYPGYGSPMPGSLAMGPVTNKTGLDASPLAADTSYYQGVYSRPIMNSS
Aryl hydrocarbon receptor (Homo sapiens), sequence (P35869 whole entry, looked up): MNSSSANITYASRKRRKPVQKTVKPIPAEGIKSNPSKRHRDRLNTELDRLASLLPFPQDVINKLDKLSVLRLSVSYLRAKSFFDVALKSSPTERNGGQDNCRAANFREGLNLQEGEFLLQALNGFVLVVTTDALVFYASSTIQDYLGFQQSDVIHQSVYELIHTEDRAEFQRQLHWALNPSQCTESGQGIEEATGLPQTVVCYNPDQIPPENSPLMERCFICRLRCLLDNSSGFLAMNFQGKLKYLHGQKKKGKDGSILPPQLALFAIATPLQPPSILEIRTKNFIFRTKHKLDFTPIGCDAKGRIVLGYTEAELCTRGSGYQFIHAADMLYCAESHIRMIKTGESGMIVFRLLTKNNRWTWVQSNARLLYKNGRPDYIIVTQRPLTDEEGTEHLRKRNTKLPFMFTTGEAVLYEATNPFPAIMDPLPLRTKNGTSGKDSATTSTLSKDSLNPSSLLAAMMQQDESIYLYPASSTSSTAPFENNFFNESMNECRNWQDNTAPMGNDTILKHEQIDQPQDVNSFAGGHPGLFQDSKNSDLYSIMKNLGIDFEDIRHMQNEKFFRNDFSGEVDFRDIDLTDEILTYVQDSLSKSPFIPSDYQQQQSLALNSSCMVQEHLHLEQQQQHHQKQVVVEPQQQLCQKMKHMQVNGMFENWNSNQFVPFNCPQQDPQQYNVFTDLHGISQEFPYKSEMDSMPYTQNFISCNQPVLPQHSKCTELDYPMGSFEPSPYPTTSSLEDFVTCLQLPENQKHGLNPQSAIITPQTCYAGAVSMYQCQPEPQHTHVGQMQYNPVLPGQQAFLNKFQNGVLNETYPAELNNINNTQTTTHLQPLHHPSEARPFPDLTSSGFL
Transcription factor E2F1 (Homo sapiens), sequence (Q01094 whole entry, looked up): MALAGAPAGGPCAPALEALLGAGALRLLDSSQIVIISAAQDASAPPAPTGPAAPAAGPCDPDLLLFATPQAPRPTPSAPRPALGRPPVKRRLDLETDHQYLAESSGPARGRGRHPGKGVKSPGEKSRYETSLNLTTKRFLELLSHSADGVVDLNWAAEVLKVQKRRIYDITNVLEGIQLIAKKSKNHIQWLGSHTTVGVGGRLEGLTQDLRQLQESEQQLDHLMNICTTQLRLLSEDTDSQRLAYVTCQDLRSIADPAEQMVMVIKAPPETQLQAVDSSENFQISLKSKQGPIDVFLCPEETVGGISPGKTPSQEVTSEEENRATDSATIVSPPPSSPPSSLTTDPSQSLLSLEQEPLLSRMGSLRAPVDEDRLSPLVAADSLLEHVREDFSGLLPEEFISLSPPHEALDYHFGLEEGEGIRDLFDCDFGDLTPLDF
CCAAT/enhancer-binding protein beta (Homo sapiens), sequence (P17676 whole entry, looked up): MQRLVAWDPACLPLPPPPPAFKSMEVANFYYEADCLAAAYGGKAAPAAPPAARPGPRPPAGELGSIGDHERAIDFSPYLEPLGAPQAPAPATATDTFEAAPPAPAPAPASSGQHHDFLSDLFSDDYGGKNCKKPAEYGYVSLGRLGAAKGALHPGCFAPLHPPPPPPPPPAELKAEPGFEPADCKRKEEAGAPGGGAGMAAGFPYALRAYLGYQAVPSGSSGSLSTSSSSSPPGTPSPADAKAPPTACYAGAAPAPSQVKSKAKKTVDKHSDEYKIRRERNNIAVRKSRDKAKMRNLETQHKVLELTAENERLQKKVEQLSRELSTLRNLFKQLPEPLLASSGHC

O=C(O)C1(C(=O)Nc2ccc(Cl)cc2Cl)CC1
not listed: [18] | [19]
inactive: all other assays above

CCCCCCC(C)OC(=O)COc1nc(F)c(Cl)c(N)c1Cl (stereo not drawn)
not listed: [4] | [8] | [13] | [18] | [19]
inactive: all other assays above

CCNc1nc(N)nc(Cl)n1
not listed: [4] | [6] | [13] | [14]
inactive: all other assays above

N[C@@H](Cc1cc(I)c(Oc2ccc(O)c(I)c2)c(I)c1)C(=O)O
active: [5] 22.6 µM | [19] 1.32 µM
inactive: [1] | [2] | [3] | [5] | [7] | [9] | [10] | [11] | [12] | [19] | [15] | [16] | [17]

C#C[C@]1(O)CC[C@H]2[C@@H]3CCC4=CC(=O)CC[C@@H]4[C@H]3CC[C@@]21CC
not listed: [4] | [6] | [8] | [13] | [18]
inactive: all other assays above

CC(C)(C)[C@@H](O)[C@@H](Cc1ccc(Cl)cc1)n1cncn1
active: [1] 3.43 µM | [5] 13.5 µM | [7] 13.7 µM | [8] 32.1 µM | [15] 12.6 µM
not listed: [4] | [6] | [13] | [14] | [18]
inactive: all other assays above

O=C(O)c1ccccc1
not listed: [6] | [8] | [18]
inactive: all other assays above

CN(C)C(=O)Nc1ccc(Cl)c(Cl)c1
inactive: [1] | [2] | [3] | [5] | [6] | [7] | [8] | [9] | [10] | [11] | [18] | [12] | [13] | [14] | [15] | [16] | [17]
active: [2] 79.1 µM | [5] 27.7 µM | [7] 22.2 µM | [18] 60.3 µM

OB(O)O
not listed: [4] | [14] | [18]
inactive: all other assays above

Cc1nn(C)c(Oc2ccccc2)c1C=NOCc1ccc(C(=O)OC(C)(C)C)cc1
active: [1] 0.0505 µM | [2] 0.0218 µM | [5] 0.0252 µM | [7] 0.0409 µM | [8] 0.0303 µM
not listed: [4] | [6] | [14] | [18] | [19]
inactive: all other assays above

CCN(Cc1c(F)cccc1Cl)c1c([N+](=O)[O-])cc(C(F)(F)F)cc1[N+](=O)[O-]
active: [2] 10.6 µM | [3] 8.45 µM | [5] 28.9 µM | [7] 1.4 µM | [8] 1.8 µM | [13] 1.81 µM
not listed: [6] | [18] | [19]
inactive: all other assays above

CCCCOC(=O)C(C)Oc1ccc(Oc2ccc(C(F)(F)F)cn2)cc1 (stereo not drawn)
not listed: [4]
inactive: all other assays above

Oc1ccc(C(c2ccc(O)cc2)C(Cl)(Cl)Cl)cc1
not listed: [6] | [8] | [13] | [14] | [18] | [19]
inactive: all other assays above

CCCN(CCC)C(=O)SCC
not listed: [6] | [8] | [14] | [18] | [19]
inactive: all other assays above

CCOC(=O)C(C)Oc1ccc(Oc2cnc3cc(Cl)ccc3n2)cc1 (stereo not drawn)
not listed: [6] | [14] | [18]
inactive: all other assays above
